The text below walks through data of PubChem BioAssay (EPA / NIEHS).

The structures appear in SMILES notation. Inconclusive results are not listed. Calls of active or inactive are those of the source. How the source made its calls: active means hit-call score of the fitted dose curve at least 0.9, where 1 is the maximum; inconclusive means response in the unintended direction; inactive means score below 0.9.

Assay [1] is described as follows: ATG_XTT_Cytotoxicity: Cytotoxicity Assessment in the Attagene TRANS-FACTORIAL HepG2 Assay (AID 2283584). In a few lines: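 HepG2 human liver cells, transiently transfected with multiple GAL4-UAS reporter units, were dosed and read at 24 h by XTT as cell number. Loss of signal was fitted relative to DMSO negative control baseline.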
Assay [2] is described as follows: TOX21_p53_BLA_p2_viability: Viability Assessment in the Tox21 HCT-116 p53 Agonism Beta-lactamase Assay, Phase 2 (AID 2283591).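 Further: compound exposure lasted 16 h at 37 °C; actives lower the ATP signal meaning cytotoxicity.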 In a few lines:
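HCT-116 p53-bla cells (4000/well) rested 5 h at 37C, then received compounds in DMSO (217-fold dilution) for 16 h at 37C, 5% CO2. After the CCF4 read, CellTiter-Glo was added; ATP luminescence was read after 30 min at room temperature.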

The target of assay [3] is Cellular tumor antigen p53 (Homo sapiens) (UniProt P04637). As to the kind of experiment: TOX21_p53_BLA_p2_ratio: Tox21 HCT-116 p53 Agonism Beta-lactamase Assay, Ratio, Phase 2 (AID 2283592). In a few lines: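 HCT116 cells carrying a p53-responsive beta-lactamase reporter were plated, incubated 5 h at 37C, then dosed with compounds in DMSO (217-fold dilution) for 16 h. CCF4-AM substrate was added for 2 h at room temperature; the 460/530 nm emission ratio gave gain-of-signal activity relative to DMSO.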
Cellular tumor antigen p53 (Homo sapiens), sequence (P04637 whole entry, looked up): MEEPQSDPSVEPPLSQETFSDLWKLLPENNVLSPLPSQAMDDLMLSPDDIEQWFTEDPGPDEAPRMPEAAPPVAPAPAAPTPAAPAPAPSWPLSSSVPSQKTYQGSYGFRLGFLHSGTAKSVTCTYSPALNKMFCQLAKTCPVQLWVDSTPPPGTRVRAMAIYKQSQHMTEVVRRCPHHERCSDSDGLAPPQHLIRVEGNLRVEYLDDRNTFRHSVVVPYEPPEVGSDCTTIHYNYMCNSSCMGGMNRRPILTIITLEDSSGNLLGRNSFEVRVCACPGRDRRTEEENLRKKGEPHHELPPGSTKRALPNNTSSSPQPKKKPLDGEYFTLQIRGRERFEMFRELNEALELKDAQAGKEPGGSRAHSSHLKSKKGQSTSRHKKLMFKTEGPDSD

Assay [4] can be described thus: TOX21_p53_BLA_p3_viability: Viability Assessment in the Tox21 HCT-116 p53 Agonism Beta-lactamase Assay, Phase 3 (AID 2283593).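 Further: cells exposed to compound for 16 h before reading.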 In a few lines: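 HCT-116 cells (4000/well) rested 5 h at 37C, then got DMSO compounds by pin tool (217-fold dilution) for 16 h at 37C, 5% CO2. After the bla read, CellTiter-Glo was added and luminescence read at 30 min, room temperature.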

The target of assay [5] is Cellular tumor antigen p53 (Homo sapiens) (UniProt P04637). The assay can be described thus: TOX21_p53_BLA_p3_ratio: Tox21 HCT-116 p53 Agonism Beta-lactamase Assay, Ratio, Phase 3 (AID 2283596). An outline of the steps: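 HCT116 p53-bla cells (4000/well) given compound in DMSO (217-fold dilution) after 5 h, incubated 16 h at 37C. CCF4-AM substrate 2 h at room temperature; 460/530 nm emission ratio, gain fitted against DMSO.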

A short description of assay [6]: TOX21_p53_BLA_p4_viability: Viability Assessment in the Tox21 HCT-116 p53 Agonism Beta-lactamase Assay, Phase 4 (AID 2283597).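 Further: hits lower the luminescence signal meaning cytotoxicity.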 In a few lines: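 HCT116 p53-bla cells (4000/well) rested 5 h at 37C, then received compounds in DMSO (217-fold dilution) for 16 h at 37C, 5% CO2. CellTiter-Glo was added after the CCF4-AM read, and luminescence was read after 30 min at room temperature.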

Assay [7] addresses Cellular tumor antigen p53 (Homo sapiens) (UniProt P04637). The assay can be described thus: TOX21_p53_BLA_p5_ratio: Tox21 HCT-116 p53 Agonism Beta-lactamase Assay, Ratio, Phase 5 (AID 2283599). An outline of the steps:
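HCT-116 cells carrying a p53-inducible beta-lactamase reporter were seeded at 4000 cells/well and dosed after 5 h with compound in DMSO (217-fold dilution). After 16 h at 37C, CCF4-AM substrate was added for 2 h, and the 460/530 nm emission ratio was scored as gain-of-signal versus DMSO.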

A short description of assay [8]: TOX21_p53_BLA_p5_viability: Viability Assessment in the Tox21 HCT-116 p53 Agonism Beta-lactamase Assay, Phase 5 (AID 2283600). An outline of the steps: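 Cells were plated at 4000/well, rested 5 h at 37C, then given compounds in DMSO (217-fold dilution) for 16 h at 37C, 5% CO2. Following the CCF4-AM beta-lactamase read, CellTiter-Glo was added and luminescence was read after 30 min at room temperature.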

Assay [9] has as its target Cellular tumor antigen p53 (Homo sapiens) (UniProt P04637). As to the kind of experiment: TOX21_p53_BLA_p4_ratio: Tox21 HCT-116 p53 Agonism Beta-lactamase Assay, Ratio, Phase 4 (AID 2283601). An outline of the steps:
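HCT116 cells carrying an inducible beta-lactamase reporter were plated at 4000 cells/well, rested 5 h, then exposed to compounds in DMSO (217-fold dilution) for 16 h at 37C. CCF4-AM substrate was loaded 2 h at room temperature; 460/530 nm emission ratio scored gain-of-signal versus DMSO.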

With `O=C(O)CCCCCCCCC(=O)O`, the call in assay [1], in assay [2], in assay [3], in assay [4], in assay [5] and in [6] was inactive. The outcome in assay [7], in [8] and in assay [9] was inactive.
`C=Cc1ccc(C)cc1`: the outcome in [1], in [2], in assay [3], in assay [4], in [5] and in assay [6] was inactive. The result in assay [7], in [8] and in assay [9] was inactive.
Consider `OCC#CCO`, for which the call in [1], in assay [2], in assay [3], in assay [4], in assay [5] and in assay [6] was inactive. Besides, the result in assay [7], in assay [8] and in assay [9] was inactive.
In general, AC50 refers to the midpoint of the concentration-response curve, whichever way the signal moves. For the molecule `O=[N+]([O-])c1ccc(O)cc1C(F)(F)F`, the molecule was called inactive in assay [1], in assay [2], in assay [4], in assay [6] and in assay [8]. In addition, the AC50 in assay [3] is 28.2 µM (active); in assay [5] it was 42 µM (active); in [7], 30.7 µM (active); in [9], 45.6 µM (active).
Consider `O=CCc1ccccc1`, for which the result in assay [1], in assay [2], in [3], in assay [4], in [5] and in assay [6] was inactive. For the same molecule, the result in [8] and in [9] was inactive.
As for `COC(=O)c1ccc(OC)cc1`, the molecule was called inactive in assay [1], in assay [2], in [3], in assay [4], in assay [5] and in assay [6]. In addition, the result in [7] and in assay [9] was inactive.
On to `CC(=O)CC(=O)Nc1ccc(C)cc1C`, for which the call in assay [1], in assay [2], in assay [3], in assay [4], in assay [5] and in [6] was inactive. Also, the result in assay [8] was inactive.
For `CC(CN=Cc1ccccc1O)N=Cc1ccccc1O` (stereo not drawn), the result in [1], in assay [2], in assay [3], in assay [4], in assay [5] and in assay [7] was inactive.
On to `Cc1ncc([N+](=O)[O-])n1CCO`, for which the call in assay [1], in [2], in [3], in assay [4], in assay [5] and in assay [6] was inactive. Moreover, the result in [7], in [8] and in assay [9] was inactive.
Regarding `CCOC(=O)C(C#N)=C(c1ccccc1)c1ccccc1`, the call in assay [1], in assay [2], in [3], in assay [4], in assay [5] and in assay [6] was inactive. In addition, the outcome in assay [7], in [8] and in [9] was inactive.
